High-throughput results from PubChem.
In the library only some 2.4% were active in any assay of this set; here they are far more common.
D2 antag: antagonizes the human D2 dopamine receptor; P14416; HEK293 TREx D2 cells, calcium flux, dopamine EC80; inhibition, % at 10 µM; 2% of 340,000 active; AID 485344; in the data active = inhibition above about 30%; inactive = below that, where a call was filed
Target sequence (P14416 whole entry, looked up): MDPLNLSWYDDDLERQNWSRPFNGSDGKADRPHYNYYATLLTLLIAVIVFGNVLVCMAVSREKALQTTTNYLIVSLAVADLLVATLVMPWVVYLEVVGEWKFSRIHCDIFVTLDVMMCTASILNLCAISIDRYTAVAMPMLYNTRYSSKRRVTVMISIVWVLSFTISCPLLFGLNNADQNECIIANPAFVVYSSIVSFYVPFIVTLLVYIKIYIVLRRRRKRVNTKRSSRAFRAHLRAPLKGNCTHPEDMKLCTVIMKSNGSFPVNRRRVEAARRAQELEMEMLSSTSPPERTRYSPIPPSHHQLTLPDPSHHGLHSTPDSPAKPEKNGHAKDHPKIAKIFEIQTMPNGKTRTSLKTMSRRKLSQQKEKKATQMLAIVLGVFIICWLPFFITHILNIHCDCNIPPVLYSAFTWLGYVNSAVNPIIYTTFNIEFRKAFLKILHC
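Calcium flux kinetic readout in an inducible HEK293 TREx D2 line plated overnight at 30 C. After 180 s compound exposure, an EC80 dopamine challenge follows with another 180 s kinetic read to detect antagonism.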
D2 ag-1: activates the human D2 dopamine receptor. P14416. 0.53% of 340,000 active. activation, % at 2 µM. AID 485358. HEK293 T-REx D2 cells, calcium flux agonist mode;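 active = activation over 3 SD above normal in the single-dose calcium agonist read, cut at about 30% in these data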
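Calcium-flux readout, 1 cycle/sec over 180 s following compound pin transfer, in inducible HEK293 Trex D2 cells (force-coupled); dopamine controls included. Positive calcium responses during this window marked compounds as potential agonists.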
D2 PAM-1: positively modulates the human D2 dopamine receptor allosterically. 0.34% of 340,000 active. HEK293 T-REx D2, calcium flux, EC20 dopamine potentiation. P14416. potentiation, % at 10 µM. AID 485347;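 active = potentiation over 3 SD above the plate norm, cut at about 30% in these data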
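Primary screen. Calcium kinetics in induced HEK293 T-REx D2 cells: compound pre-addition 180 s, EC20 dopamine, 180 s more.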
D2 PAM-2: human D2 receptor positive allosteric modulation | P14416 | DiscoveRx D2 beta-arrestin cells, luminescence, 90 min; 100% = 57 uM dopamine signal | potentiation, % (test concentration not listed) | 0.23% of 360,000 active; in the data active = potentiation above about 50%; inconclusive = mostly about 30% to 49%
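PathHunter D2 cells, attached overnight at 37 deg C, received compound in DMSO plus dopamine at EC20 (50 nM final) for 90 min at 37 deg C. Beta-arrestin recruitment was read as luminescence after 1 h with detection reagent at ambient temperature.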
D2 ag-2: human D2 receptor agonism in beta-arrestin assay | P14416 | DiscoveRx PathHunter D2 beta-arrestin, luminescence, 90 min; 100% = 57 uM dopamine signal | activation, % (no concentration beside the values) | 0.084% of 360,000 active | AID 624465; in the data active = activation above about 40%; inconclusive = between about 15% and that limit
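DiscoveRx PathHunter D2 beta-arrestin cells (2,100/well) attached overnight, then compound-stimulated 90 min at 37 C in HBSS/10 mM HEPES/0.1% Tween-20 buffer; beta-galactosidase complementation read by luminescence after 1 h at ambient temperature. Dopamine 57 uM final (EC100) as control.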
Each line names hits and unclear results; the compound was inactive in the other large screens; ! = not active in a repeat.

O=C(CN1C(=O)NC2(CCCCCC2)C1=O)N1CCN(c2ccc(F)cc2)CC1	none
Cc1ccc(NC(=O)c2cccs2)cc1NC(=O)c1cccnc1	D2 PAM-2 77 (no result: D2 antag, D2 ag-1, D2 PAM-1)
COc1ccc2[nH]c3c(c2c1)CCN1C(=O)N([C@@H](C)C(=O)NCc2ccccc2)C(=O)[C@]31C	D2 ag-1 36.0
CC(NC(=O)COC(=O)c1cccnc1Cl)C12CC3CC(CC(C3)C1)C2 (stereo not given)	none (no result: D2 antag, D2 ag-1, D2 PAM-1)
Cc1cc(NC(=O)c2c(F)cccc2Cl)no1	D2 PAM-1 31.3
COc1cccc(CN2c3ccccc3-c3nc(SCC(=O)Nc4ccccc4Cl)ncc3S2(=O)=O)c1	none (no result: D2 antag, D2 PAM-2, D2 ag-2)
C/C(=N/NC(=O)c1ccncc1)c1c[nH]c2ccccc12	D2 antag 48
CCC1CCCCN1S(=O)(=O)c1ccc(NC(=O)c2snnc2C)cc1 (stereo not given)	D2 PAM-1 36.3
COc1ccc2c(C(=O)CN3CCN(c4ccccc4)CC3)c[nH]c2c1	D2 antag 41, D2 ag-1 56
Cc1noc(C)c1S(=O)(=O)N1CCN(c2ccccc2)CC1	D2 antag 38
CCN(CC)S(=O)(=O)c1nnc(NC(=O)COc2ccc(C)cc2)s1	none (no result: D2 antag, D2 PAM-2, D2 ag-2)
O=C(Cc1ccc([N+](=O)[O-])cc1)Nc1ccc(Cl)cc1	none
O=S(=O)(c1ccccc1)n1nc(-c2ccc(Cl)cc2)nc1NCc1ccc(F)cc1	none (no result: D2 antag, D2 PAM-2, D2 ag-2)
CCOC(=O)N1CCN(S(=O)(=O)CCNC(=O)c2ccc(F)cc2)CC1	none (no result: D2 ag-1)
Cc1cc(NC(=S)N(CCN2CCCCC2)Cc2ccco2)ccc1Cl	D2 antag 35
Cc1cccc(NC(=O)C2CCCN(S(=O)(=O)c3ccc(Br)s3)C2)c1 (stereo not given)	none (no result: D2 antag, D2 PAM-2, D2 ag-2)
COc1ccc(Cl)cc1NC(=O)C(OC)c1ccccc1 (stereo not given)	D2 antag 30
CC(=O)c1cccc(NC(=O)c2ccc(CN3CCc4ccccc4C3)cc2)c1	none
Cc1ccc(CCNS(=O)(=O)c2ccc3c(c2)CC(C)N3C(=O)C2CCC2)cc1 (stereo not given)	none (no result: D2 antag, D2 ag-1, D2 PAM-2, D2 ag-2)
Cc1ccc(-c2nn(Cc3ccccc3)cc2C(=O)NCC2CCCO2)cc1 (stereo not given)	none
CCc1cccc(C)c1NC(=O)CCn1nc(C)c2c(C)n(-c3ccccc3)nc2c1=O	none (no result: D2 antag, D2 PAM-1, D2 PAM-2, D2 ag-2)
COc1cc2[nH]c(C(=O)N3CCC(Cc4ccccc4)CC3)cc2c(OC)c1OC	none
Brc1ccccc1OCCNCc1ccccc1	D2 antag 94
CN1C(C(=O)Nc2ccc(OC(F)(F)F)cc2)=CC(c2ccc3c(c2)OCO3)=NS1(=O)=O	D2 PAM-1 75!
COc1ccc(NC(=O)CSCC(=O)N(C)Cc2ccc3c(c2)OCCO3)cc1	D2 antag 35.1
COC(=O)c1ccc(N=C2SCC(=O)N2C)cc1	none
COc1ccc(C2=NOC(C(=O)NC(C)(C)C)C2)cc1 (stereo not given)	none
COc1ccc(Cl)cc1NC(=O)NCc1ccco1	none
COc1ccc(C(CNC(=O)CCNS(=O)(=O)c2ccc(Br)cc2)N2CCCC2)cc1 (stereo not given)	none
Oc1ccc(/C=N/N=C/c2ccc(O)c(O)c2)cc1O	none
O[C@@H]1COC(Nc2ccc(N=Nc3ccccc3)cc2)C[C@@H]1O (stereo not given in full)	none
C=CCn1c(=O)c(C#N)cc2c(=O)n3ccccc3nc21	D2 antag 58
Cc1ccc(-n2c(SCC(=O)N3CCCc4ccccc43)nc3c([nH]c4ccccc43)c2=O)cc1	none (no result: D2 antag, D2 PAM-2, D2 ag-2)
CN1C(=O)C(C)(C)c2cc(S(=O)(=O)NCc3ccc(C(=O)Nc4ccc(Cl)cc4)cc3)ccc21	none (no result: D2 antag, D2 PAM-2, D2 ag-2)
OCCC1CN(CCCc2ccccc2)CCN1Cc1ccc(F)cc1 (stereo not given)	none
CN(CCCOc1ccccc1Br)Cc1ccccc1	D2 antag 39
CC1CCCC(NC(=O)c2cn(C)c3ccc(S(=O)(=O)N4CCCC4)cc3c2=O)C1C (stereo not given)	D2 antag 31 (no result: D2 PAM-2, D2 ag-2)
CCOCC(=O)Nc1nnc(COC)s1	D2 antag 31
Cc1ccc(N2CC(C(=O)N3CCC(C(=O)Nc4ccc(Br)cc4)CC3)CC2=O)cc1 (stereo not given)	none
Clc1cccc(-c2ccc(CNCCSc3nnnn3-c3ccccc3)o2)c1	none (no result: D2 antag, D2 PAM-2, D2 ag-2)
O=C(O)CCCCCNS(=O)(=O)c1cccc2c1C(=O)c1ccccc1C2=O	D2 PAM-2 76.3
Cn1c(N2CCN(c3ccccn3)CC2)nc2c1c(=O)n(Cc1ccccc1Cl)c(=O)n2C	none (no result: D2 antag, D2 ag-1, D2 PAM-1)
Cc1ccc(C)c(Cn2c(=O)n(-c3ccc(Cl)cc3)c(=O)c3c4c(sc32)CCC4)c1	none (no result: D2 antag, D2 PAM-2, D2 ag-2)
Nc1c(Cl)ncnc1NCc1ccccc1	D2 antag 56.1 (no result: D2 ag-1, D2 PAM-1)
CC1CCC(NC(=O)CSc2nncs2)CC1 (stereo not given)	none
CCOC(=O)C1(Cc2ccccc2C(F)(F)F)CCN(CCCn2cccn2)CC1	D2 antag 47.9
COc1ccc(N(CC(=O)Nc2cc(OC)cc(OC)c2)S(=O)(=O)c2c(C)noc2C)cc1	none (no result: D2 antag, D2 PAM-2, D2 ag-2)
Cc1ccc(SCCNS(C)(=O)=O)cc1	D2 PAM-1 36
CC1CCC/C(=C\Nc2ccc(O)cc2)C1=O (stereo not given)	D2 PAM-2 54
CC1=C(c2ccc(C)cc2)S(=O)(=O)NC1=NCc1ccccc1Cl	none (no result: D2 antag, D2 PAM-2, D2 ag-2)
Cc1ccc(N2CC(C)Cn3c2nc2c3c(=O)n(Cc3cccc(Cl)c3)c(=O)n2C)cc1 (stereo not given)	none (no result: D2 antag, D2 PAM-2, D2 ag-2)
CC1CN(C(C)C(=O)NC(c2ccccc2)c2ccccc2)CC(C)O1 (stereo not given)	none
Cc1ccc(NC(=O)C2CC(=O)NC(N3CCc4ccccc43)=N2)cc1 (stereo not given)	D2 antag 43.7
Cc1ccc(S(=O)(=O)NNC(=O)CCC(=O)Nc2ccc(C)c(C)c2)cc1	D2 antag 31.5
c1ccc(Nc2ccccc2Nc2ccccn2)nc1	D2 antag 34
CN(C(=O)c1ccc(COc2ccccc2Br)o1)c1ccccc1	D2 antag 44
CC1CCN(CCc2nc3cc(NC(=O)Nc4ccccc4)ccc3n2C)CC1	none
O=C(COC(=O)c1cccnc1Cl)c1cccc(Cl)c1	D2 antag 69.1
COc1ccc(OCC(=O)Nc2ccc3c(c2)nc(CN2CCN(C(C)=O)CC2)n3C)cc1	none
O=Cc1ccc(-c2cccs2)s1	none (no result: D2 antag, D2 ag-1, D2 PAM-1)
c1ccc(-c2cc3ncc4c(n3n2)-c2ccccc2OC4)cc1	none (no result: D2 antag, D2 PAM-2, D2 ag-2)
CC(C)(C)OC(=O)N1CCC(CNC(=O)c2ccc(F)cc2F)CC1	none
CCOc1ccc(CNC(=O)c2ccc3nc(Cc4ccc(OC)cc4)oc3c2)cc1OC	none (no result: D2 antag, D2 PAM-2, D2 ag-2)
